Test results from PubChem BioAssay.
Calls of active or inactive are those of the source.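 How the source made its calls, unless noted: active means compound that reduces growth-factor-driven endothelial tube area in a mixed cell culture, no cutoff stated; inactive means the rest.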

Assay: inhibition of endothelial tube formation, primary screen, imaging, VEGF stimulated, CD31 staining, tube area, NPC library (AID 1117340)
Settings: VEGF-stimulated ADSC/ECFC co-culture, at 10 µM, active compounds read high

Row | Structure (SMILES) | tube area decrease
1 | O=C1NCCN1CCN1CCC(c2cn(-c3ccc(F)cc3)c3ccc(Cl)cc23)CC1 | 100% (active)
2 | CC(CN(C)C)C(C)(O)Cc1ccc(Cl)cc1 (stereo not drawn) | 7.9% (inactive)
3 | O=c1[nH]c(=O)n([C@H]2CCCO2)cc1F | 3.6% (inactive)
4 | O=C(CCCl)NCCc1ccccc1 | -1.9% (inactive)
5 | COc1cc(O)c(C(=O)c2ccccc2)cc1S(=O)(=O)O | -4.4% (inactive)
6 | CCNC(=O)/C=C/c1cccc(Br)c1 | -15.1% (inactive)
7 | Nc1c[n+](N2CCOCC2)no1 | -10.8% (inactive)
8 | O=C(OCCOCCO)c1ccccc1Nc1cccc(C(F)(F)F)c1 | 13.5% (inactive)
9 | CCOC(=O)[C@@](C)(N)Cc1ccc(O)c(O)c1 | -1.8% (inactive)
10 | CCCCC(O)c1ccccc1 (stereo not drawn) | -9.9% (inactive)
11 | Cn1c(=O)c2c(ncn2CC(=O)O)n(C)c1=O | -15.7% (inactive)
12 | O=P(O)(O)C(Cl)(Cl)P(=O)(O)O | 26.4% (inactive)
13 | CO/N=C(\C(=O)N[C@@H]1C(=O)N2C(C(=O)O)=C(CSc3nc(=O)c(O)nn3C)CS[C@H]12)c1csc(N)n1 | -1.5% (inactive)
14 | NC(=O)C(c1ccccc1)(c1ccccc1)[C@@H]1CCN(CCc2ccc3c(c2)CCO3)C1 | 25.4% (inactive)
15 | NCCNCCNCCNCCN | -4.2% (inactive)
16 | C#C[C@]1(O)CC[C@H]2[C@@H]3CCc4cc(OC5CCCC5)ccc4[C@H]3CC[C@@]21C | 46.9% (active)
17 | O=C(NCCCN1CCOCC1)c1ccc(Cl)cc1 | 12.7% (inactive)
18 | CC[C@H](C)[C@H](N)C(=O)O | 27% (inactive)
19 | Cc1nc2ccccc2n1Cc1ccc(Cl)cc1 | 62% (active)
20 | C[N+](C)(C)CC(O)CC(=O)[O-] (stereo not drawn) | 0.3% (inactive)

Row | Structure (SMILES) | tube area decrease
21 | CN1CC[C@H](c2c(O)cc(O)c3c(=O)cc(-c4ccccc4Cl)oc23)[C@H](O)C1 | 110% (active)
22 | COc1ccc(-n2nc(CCC(=O)N(C)O)cc2-c2ccc(Cl)cc2)cc1 | 19.2% (inactive)
23 | O=C(O)CCCCC(=O)O | -7.7% (inactive)
24 | Cc1cccn2c(=O)c(-c3nnn[nH]3)cnc12 | -6.7% (inactive)
25 | Cc1cc(CC(C)CC(C)(C)C)n(O)c(=O)c1 (stereo not drawn) | 107% (active)
26 | CCC1C(=O)OCC1Cc1cncn1C (stereo not drawn) | -1.1% (active)
27 | O=C1OC2(c3ccccc31)c1cc(I)c(O)c(I)c1Oc1c2cc(I)c(O)c1I | 12% (inactive)
28 | N[C@@H](Cc1ccc(O)cc1)C(=O)O | 1% (inactive)
29 | CCOCCn1c(N2CCCN(C)CC2)nc2ccccc21 | 3.4% (inactive)
30 | O=C1NCN(c2ccccc2)C12CCN(CCCC(c1ccc(F)cc1)c1ccc(F)cc1)CC2 | 109% (active)
31 | CCN(CC)C(=O)Nc1ccc(OCC(O)CNC(C)(C)C)c(C(C)=O)c1 (stereo not drawn) | -7.8% (inactive)
32 | Cc1ncc([N+](=O)[O-])n1C | -11.6% (inactive)
33 | CN(C)CCOC1=Cc2ccccc2Sc2ccc(Cl)cc21 | 89.3% (active)
34 | C[C@]1(Cn2ccnn2)[C@H](C(=O)O)N2C(=O)C[C@H]2S1(=O)=O | -6% (inactive)
35 | CCOc1ccccc1C(N)=O | -6.8% (inactive)
36 | N#Cc1cc(NC(=O)C(=O)O)c(Cl)c(NC(=O)C(=O)O)c1 | -0.9% (inactive)
37 | Clc1cc(Cl)c(OCC#CI)cc1Cl | 106% (active)
38 | CCCCC(CC)COC(=O)c1ccccc1O (stereo not drawn) | -7.3% (inactive)
39 | CCOc1ccccc1OCC1CNCCO1 (stereo not drawn) | -7% (inactive)

Assay: glucagon-like peptide 1 release enhancers, primary assay, NCI-H716 cell line, NPC library (AID 1117341;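 active means compound raises GLP1 secretion from the human gut endocrine cells, with no numeric limit stated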; further: reference of the scale not given here)
Settings: NCI-H716 cells, at 10 µM, active compounds read high

Row | Structure (SMILES) | GLP1 secretion stimulation
40 | O=C1NCCN1CCN1CCC(c2cn(-c3ccc(F)cc3)c3ccc(Cl)cc23)CC1 | -1.3% (inactive)
41 | CC(CN(C)C)C(C)(O)Cc1ccc(Cl)cc1 (stereo not drawn) | -2% (inactive)
42 | O=c1[nH]c(=O)n([C@H]2CCCO2)cc1F | -1.7% (inactive)
43 | O=C(CCCl)NCCc1ccccc1 | -1.9% (inactive)
44 | COc1cc(O)c(C(=O)c2ccccc2)cc1S(=O)(=O)O | -0.7% (inactive)
45 | CCNC(=O)/C=C/c1cccc(Br)c1 | -0.7% (inactive)
46 | Nc1c[n+](N2CCOCC2)no1 | -2.6% (inactive)
47 | O=C(OCCOCCO)c1ccccc1Nc1cccc(C(F)(F)F)c1 | -1.6% (inactive)
48 | CCOC(=O)[C@@](C)(N)Cc1ccc(O)c(O)c1 | -2.3% (inactive)
49 | CCCCC(O)c1ccccc1 (stereo not drawn) | -3.9% (inactive)
50 | Cn1c(=O)c2c(ncn2CC(=O)O)n(C)c1=O | -0.7% (inactive)
51 | O=P(O)(O)C(Cl)(Cl)P(=O)(O)O | -4.3% (inactive)
52 | CO/N=C(\C(=O)N[C@@H]1C(=O)N2C(C(=O)O)=C(CSc3nc(=O)c(O)nn3C)CS[C@H]12)c1csc(N)n1 | -1.7% (inactive)
53 | NC(=O)C(c1ccccc1)(c1ccccc1)[C@@H]1CCN(CCc2ccc3c(c2)CCO3)C1 | 0.9% (inactive)
54 | NCCNCCNCCNCCN | -2.1% (inactive)
55 | C#C[C@]1(O)CC[C@H]2[C@@H]3CCc4cc(OC5CCCC5)ccc4[C@H]3CC[C@@]21C | 32.5% (active)
56 | O=C(NCCCN1CCOCC1)c1ccc(Cl)cc1 | -0.3% (inactive)
57 | CC[C@H](C)[C@H](N)C(=O)O | -0.4% (inactive)
58 | Cc1nc2ccccc2n1Cc1ccc(Cl)cc1 | -1.7% (inactive)
59 | C[N+](C)(C)CC(O)CC(=O)[O-] (stereo not drawn) | -1.8% (inactive)

Row | Structure (SMILES) | GLP1 secretion stimulation
60 | CN1CC[C@H](c2c(O)cc(O)c3c(=O)cc(-c4ccccc4Cl)oc23)[C@H](O)C1 | 6.7% (inactive)
61 | COc1ccc(-n2nc(CCC(=O)N(C)O)cc2-c2ccc(Cl)cc2)cc1 | 9.1% (inactive)
62 | O=C(O)CCCCC(=O)O | 1.4% (inactive)
63 | Cc1cccn2c(=O)c(-c3nnn[nH]3)cnc12 | 3.6% (inactive)
64 | Cc1cc(CC(C)CC(C)(C)C)n(O)c(=O)c1 (stereo not drawn) | -0.7% (inactive)
65 | CCC1C(=O)OCC1Cc1cncn1C (stereo not drawn) | 1.2% (inactive)
66 | O=C1OC2(c3ccccc31)c1cc(I)c(O)c(I)c1Oc1c2cc(I)c(O)c1I | 24.3% (active)
67 | N[C@@H](Cc1ccc(O)cc1)C(=O)O | 3% (inactive)
68 | CCOCCn1c(N2CCCN(C)CC2)nc2ccccc21 | -2.3% (inactive)
69 | O=C1NCN(c2ccccc2)C12CCN(CCCC(c1ccc(F)cc1)c1ccc(F)cc1)CC2 | -0.5% (inactive)
70 | CCN(CC)C(=O)Nc1ccc(OCC(O)CNC(C)(C)C)c(C(C)=O)c1 (stereo not drawn) | -4.8% (inactive)
71 | Cc1ncc([N+](=O)[O-])n1C | -0.5% (inactive)
72 | CN(C)CCOC1=Cc2ccccc2Sc2ccc(Cl)cc21 | -2.6% (inactive)
73 | C[C@]1(Cn2ccnn2)[C@H](C(=O)O)N2C(=O)C[C@H]2S1(=O)=O | 1.9% (inactive)
74 | CCOc1ccccc1C(N)=O | 1.9% (inactive)
75 | N#Cc1cc(NC(=O)C(=O)O)c(Cl)c(NC(=O)C(=O)O)c1 | -0.9% (inactive)
76 | Clc1cc(Cl)c(OCC#CI)cc1Cl | -0.7% (inactive)
77 | CCCCC(CC)COC(=O)c1ccccc1O (stereo not drawn) | 1.9% (inactive)
78 | CCOc1ccccc1OCC1CNCCO1 (stereo not drawn) | -0.1% (inactive)
